This passage reports growth results from PubChem BioAssay (NCI).

The panel holds about 83,000 compounds, 20% with a hit somewhere; the sample as a whole holds those more often.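 The test compound was applied at a single concentration to cells in 96-well plates for 48 hours, and percent growth was recorded.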 Values without a mark were called inactive. Active and inactive are the calls of the source. Rule for the calls: active = growth percent below 10; inactive = the rest.

Common to all, as to experiment: NCI-60 one-dose screen, 48 h (100 = growth as untreated, 0 = no growth, -100 = all killed)
One assay relates to NCI-H23 lung. Conditions: 10 µM unless noted.
Another assay concerns NCI-H226 lung. Particulars: 10 µM unless noted.
The test system of the next assay is NCI-H322M lung. Conditions: 10 µM unless noted.
The test system of the next assay is HOP-62 NSCLC. Particulars: 10 µM unless noted.
In another assay the test system is NCI-H460 lung. Conditions: 10 µM unless noted.
For a further assay, the system named is HOP-92 NSCLC. Particulars: 10 µM unless noted.
The test system of another assay is NCI-H522 lung. Particulars: 10 µM unless noted.
The subject of another assay is A549/ATCC NSCLC. Particulars: 10 µM unless noted.
For a further assay, the system named is 786-0 renal. Particulars: 10 µM unless noted.
For a further assay, the system named is COLO 205 colon. Particulars: 10 µM unless noted.
A further assay deals with DU-145 prostate. Conditions: 10 µM unless noted.
Another assay relates to K-562 leukemia. Conditions: 10 µM unless noted.
For a further assay, the system named is MALME-3M melanoma. Conditions: 10 µM unless noted.
For the next assay, the system named is MDA-MB-231 breast. Particulars: 10 µM unless noted.
A further assay concerns RXF 393 renal. Conditions: 10 µM unless noted.
Another assay has as its system SF-268 CNS. Conditions: 10 µM unless noted.
The test system of the next assay is SF-295 CNS. Particulars: 10 µM unless noted.
The next assay relates to SF-539 CNS. Conditions: 10 µM unless noted.
The test system of another assay is UACC-257 melanoma. Particulars: 10 µM.
For the next assay, the system named is M14 melanoma. Particulars: 10 µM unless noted.

In the case of `CCN1C(=O)N(CC)C2SC(N/N=C/c3ccc(F)cc3)=NC21` (stereo not given), the growth with NCI-H23 lung is 29.6%; with NCI-H226 lung it was 48.1%; in the assay with NCI-H322M lung, 55.2%; in the assay with HOP-62 NSCLC it was 33%; with NCI-H460 lung it was 4.72% (active); in the assay with HOP-92 NSCLC, -0.0922% (active). For the same compound, the growth in the assay on NCI-H522 lung was -32.8% (active); in the assay on A549/ATCC NSCLC it was 26.4%; in the assay with 786-0 renal it was 30.3%; in the assay with COLO 205 colon, -49.1% (active); in the assay with DU-145 prostate, 16%; with K-562 leukemia, 14.2%. The growth in the assay on MALME-3M melanoma is 54.7%; in the assay on MDA-MB-231 breast it was 32.4%; with RXF 393 renal it was 47.3%; in the assay with SF-268 CNS it was 42.4%; in the assay on SF-295 CNS it was 12.1%; in the assay with SF-539 CNS, -4.01% (active). In addition, the results for the growth with UACC-257 melanoma and in the assay on M14 melanoma were 57.8% and 14.6%, respectively.

As for `COC(=O)Nc1ccc(-c2nc(-c3cccc(O)c3)c(-c3ccnc(Br)c3)[nH]2)cc1`, the growth in the assay on NCI-H23 lung was 67.2%; in the assay with NCI-H226 lung, 63.8%; in the assay with NCI-H322M lung, 68.4%; in the assay on HOP-62 NSCLC it was 64.7%; in the assay on NCI-H460 lung, 26.8%; in the assay on HOP-92 NSCLC, 51.5%. Further, the growth is 56% with NCI-H522 lung; 62.2% in the assay with A549/ATCC NSCLC; 34.6% with 786-0 renal; 95.4% in the assay on COLO 205 colon; 62.1% in the assay with DU-145 prostate; 27.9% in the assay with K-562 leukemia. For the same compound, the growth was 54.1% in the assay on MALME-3M melanoma; 56.6% in the assay with MDA-MB-231 breast; -4.89% (active) in the assay on RXF 393 renal; 72.6% in the assay on SF-268 CNS; 27.8% with SF-295 CNS; 52.6% in the assay with SF-539 CNS. Further, the growth with UACC-257 melanoma was 58.5%; with M14 melanoma, 48.9%.

On to `O=C(Cn1cc(CN2C(=O)c3ccc([N+](=O)[O-])cc3C2=O)nn1)Nc1ccccc1Br`, for which the growth in the assay with NCI-H23 lung was 98.1%; in the assay with NCI-H226 lung it was 104%; in the assay on NCI-H322M lung it was 98.2%; in the assay on HOP-62 NSCLC, 109%; in the assay with NCI-H460 lung it was 108%; in the assay with HOP-92 NSCLC, 114%. Also, the growth in the assay on NCI-H522 lung was 102%; with A549/ATCC NSCLC, 108%; in the assay on 786-0 renal, 107%; in the assay on COLO 205 colon, 117%; with DU-145 prostate, 113%; in the assay on K-562 leukemia it was 98.5%. The growth with MALME-3M melanoma is 99.5%; in the assay with MDA-MB-231 breast, 103%; with RXF 393 renal, 119%; in the assay with SF-268 CNS, 106%; in the assay on SF-295 CNS, 108%; in the assay on SF-539 CNS, 107%. For the same compound, the growth was 106% in the assay with UACC-257 melanoma and 101% in the assay with M14 melanoma.

For `O=C(CN1C(=O)S/C(=C\c2ccccc2)C1=O)Nc1ccc(C(=O)/C=C/c2cc3ccccc3nc2Cl)cc1`, the growth is 59.3% in the assay on NCI-H23 lung; 92.2% in the assay with NCI-H226 lung; 92.2% in the assay with NCI-H322M lung; 87.6% in the assay on HOP-62 NSCLC; 88.3% in the assay on NCI-H460 lung; 87.9% in the assay with HOP-92 NSCLC. Also, the growth with NCI-H522 lung is 73.3%; in the assay with A549/ATCC NSCLC, 88.6%; with 786-0 renal it was 94.8%; with COLO 205 colon, 103%; in the assay with DU-145 prostate, 91.4%; in the assay with K-562 leukemia, 51.2%. In addition, the growth is 91.1% in the assay with MALME-3M melanoma; 90.2% in the assay with MDA-MB-231 breast; 109% in the assay with RXF 393 renal; 81.8% in the assay with SF-268 CNS; 81% with SF-295 CNS; 90.8% in the assay with SF-539 CNS. For the same compound, the growth with UACC-257 melanoma was 71.3%; with M14 melanoma it was 78.8%.

For `C#C[C@]1(O)CC[C@H]2[C@@H]3CC=C4c5sc(Nc6cccc(Cl)n6)nc5CC[C@]4(C)[C@H]3CC[C@@]21C`, the growth is 16.1% in the assay on NCI-H23 lung; 19.8% in the assay on NCI-H226 lung; 44.5% in the assay on NCI-H322M lung; -8.39% (active) in the assay on HOP-62 NSCLC; -2.3% (active) in the assay on NCI-H460 lung; -5.56% (active) in the assay with HOP-92 NSCLC. For the same compound, the growth is -17.7% (active) in the assay on NCI-H522 lung; 18.5% with A549/ATCC NSCLC; -54.8% (active) in the assay on 786-0 renal; 34.5% in the assay on COLO 205 colon; 24.5% with DU-145 prostate; 3.91% (active) in the assay with K-562 leukemia. The growth is -20.2% (active) in the assay with MALME-3M melanoma; 9.05% (active) with MDA-MB-231 breast; -57.4% (active) in the assay with RXF 393 renal; -16.5% (active) in the assay on SF-268 CNS; -70.2% (active) with SF-295 CNS; -60.2% (active) in the assay with SF-539 CNS. In addition, the results for the growth in the assay on UACC-257 melanoma and with M14 melanoma were -64.3% (active) and -22.8% (active), respectively.

With `C=C(C)[C@@H]1CC[C@]2(C(=O)ON)CC[C@]3(C)[C@H](CC[C@@H]4[C@@]5(C)C/C(=C/c6ccc(Br)cc6)C(=O)C(C)(C)[C@@H]5CC[C@]43C)[C@@H]12`, the growth in the assay with NCI-H23 lung is 78.4%; in the assay with NCI-H226 lung, 72.6%; in the assay on NCI-H322M lung, 85.1%; with HOP-62 NSCLC, 85.9%; in the assay on NCI-H460 lung, 71%; in the assay with HOP-92 NSCLC, 73.6%. For the same compound, the growth was 66.8% in the assay on NCI-H522 lung; 54.8% in the assay with A549/ATCC NSCLC; 84.8% in the assay on 786-0 renal; 88% with COLO 205 colon; 79.2% with DU-145 prostate; 46.3% in the assay with K-562 leukemia. Moreover, the growth is 83.2% in the assay on MALME-3M melanoma; 80.6% with MDA-MB-231 breast; 78.4% in the assay on RXF 393 renal; 81.1% in the assay with SF-268 CNS; 74.9% in the assay on SF-295 CNS; 75.9% with SF-539 CNS. Also, the results for the growth with UACC-257 melanoma and in the assay with M14 melanoma were 81.1% and 76%, respectively.
